Screening results as filed in PubChem.
Avidin fluor: green autofluorescence of compounds with avidin beads – biophysical, 488/530 nm, flow cytometry, artefact control, profiling panel; compound fluorescence 488/530 nm; active compounds read high; fluorescence (KMESF) at 10 µM; hit rate 0.38% among 220,000; AID 1775, 2009; in the data active = fluorescence above about 47
RGS8-Gao: RGS8-Galphao binding modulators, primary screen, biochemical, multiplexed bead flow cytometry; Guanine nucleotide-binding protein G(o) subunit alpha (Homo sapiens), P09471; actives lie on both sides; response (percent of control binding), % at 10 µM; hit rate 0.34% among 220,000; in the data active = response below about 60% or above about 140%; inactive = in between;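 also: Galphao activated as the GDP aluminium fluoride complex binding bead-coupled RGS8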
Target sequence (P09471 whole entry, looked up): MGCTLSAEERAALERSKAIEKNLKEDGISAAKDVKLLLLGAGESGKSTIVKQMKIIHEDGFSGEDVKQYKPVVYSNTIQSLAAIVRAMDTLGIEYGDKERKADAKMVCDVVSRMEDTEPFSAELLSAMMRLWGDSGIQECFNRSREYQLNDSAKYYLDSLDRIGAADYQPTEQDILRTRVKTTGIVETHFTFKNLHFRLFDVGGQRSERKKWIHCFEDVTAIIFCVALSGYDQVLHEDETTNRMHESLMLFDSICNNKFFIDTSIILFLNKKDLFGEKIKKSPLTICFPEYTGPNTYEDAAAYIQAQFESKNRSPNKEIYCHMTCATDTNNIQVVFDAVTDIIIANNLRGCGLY
RGS7-Gao: RGS7-Galphao binding modulators, primary screen, biochemical, multiplexed bead flow cytometry | Guanine nucleotide-binding protein G(o) subunit alpha (Homo sapiens), P09471 | actives lie on both sides | binding response (% of control), % at 10 µM | hit rate 0.35% among 220,000; in the data active = binding response below about 49% or above about 150%; inconclusive = no clear call, values can overlap the other calls; inactive = in between;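 also: fluorescent Galphao held in activated GDP-AlF4 state binding bead-coupled RGS7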
GSH fluor: compound fluorescence on glutathione beads, profiling panel, artefact control, biophysical, 488/530 nm, flow cytometry; AID 1776, 2009; fluorescence (KMESF) at 10 µM; hit rate 0.25% among 190,000; GSH beads flow cytometry, compound fluorescence 488/530 nm; active compounds read high; in the data active = fluorescence above about 89;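 also: glutathione beads carrying GST-tagged Bcl family fusion proteins plus one bare bead set; values are compound well signal with DMSO vehicle wells as background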
RGS16-Gao HTS: modulators of RGS16 binding to Galphao, primary screen, biochemical, human proteins, multiplexed bead flow cytometry | AID 1441, 2008 | bead-based flow cytometry RGS16-Galphao binding, fluorescence; actives lie on both sides | binding response (% of control), % at 10 µM | hit rate 0.38% among 220,000 | Regulator of G-protein signaling 16 (Homo sapiens) + Guanine nucleotide-binding protein …;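 also: Galphao activated by GDP with aluminum fluoride before binding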
Target sequence (O15492 whole entry, looked up): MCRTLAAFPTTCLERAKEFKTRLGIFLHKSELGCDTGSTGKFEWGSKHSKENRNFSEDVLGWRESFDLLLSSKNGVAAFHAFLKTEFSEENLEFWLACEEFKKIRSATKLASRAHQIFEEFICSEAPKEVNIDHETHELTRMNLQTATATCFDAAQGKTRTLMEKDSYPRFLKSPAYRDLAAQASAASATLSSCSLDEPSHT
Target sequence (P09471 whole entry, looked up): as the sequence (P09471 whole entry, looked up) above
RGS4-Gao reg: modulators of RGS4 binding to Galphao, primary screen, biochemical, multiplexed bead flow cytometry; Guanine nucleotide-binding protein G(o) subunit alpha (Homo sapiens), P09471; actives lie on both sides; binding response (% of control), % at 10 µM; hit rate 0.33% among 220,000; AID 1415, 2008; in the data active = binding response below about 49% or above about 150%; inactive = in between;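 also: fluorescent Galphao activated with aluminum fluoride binding bead-coupled RGS4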
RGS4-Gao HTS: modulators of RGS–Galpha-o binding, primary screen, biochemical, multiplexed beads, flow cytometry, RGS4/7/8/16/19. shares compounds with RGS16-Gao HTS. multiplexed bead flow cytometry. RGS4–Galpha-o binding response, % at 10 µM. hit rate 99% among 1,600. AID 1504, 2009;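 also: fluorescently labeled Galpha-o bound to GDP with aluminium fluoride binding biotinylated RGS beads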
Biotin-avidin: disruption of biotin probe capture by avidin, counter-screen for RGS protein interaction modulators, biochemical, flow cytometry, bead-based | shares compounds with RGS16-Gao HTS | AID 1783, 2009 | 1,700 tested, under 10 active | streptavidin beads, fluorescein-biotin binding | inhibition, % at 10 µM;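 active = inhibition above 50%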;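 also: median green fluorescence of gated singlet beads compared with DMSO control wells; 0% = DMSO wells and 100% = complete loss of bead fluorescence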
RGS8-Gao single: RGS8-Galphao binding modulators, confirmation, biochemical, multiplexed bead flow cytometry, single concentration. shares compounds with RGS16-Gao HTS. bead-based flow cytometry RGS8-Galphao binding, fluorescence; actives lie on both sides. binding response (% of control), % at 10 µM. hit rate 3% among 1,700. AID 1836, 2009; in the data active = binding response below about 72% or above about 130%; inactive = in between;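 also: Galphao activated as GDP AlF4 complex before binding bead RGS8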
RGS7-Gao single: RGS7-Galphao binding modulators, confirmation, biochemical, multiplexed bead flow cytometry, single concentration; shares compounds with RGS16-Gao HTS; bead-based flow cytometry RGS7-Galphao binding; actives lie on both sides; response (percent of control binding), % at 10 µM; hit rate 7.8% among 1,700; in the data active = response below about 75% or above about 130%; inactive = in between;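 also: fluorescent Galphao activated with GDP and aluminum fluoride binding bead-coupled RGS7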
RGS16-Gao conf: modulators of RGS16-Galphao protein binding, confirmation, biochemical, single concentration, multiplexed bead flow cytometry; shares compounds with RGS16-Gao HTS; bead-based flow cytometry; actives lie on both sides; response (% of control binding), % at 10 µM; hit rate 4% among 1,700; in the data active = response below about 74% or above about 130%; inactive = in between;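 also: Galphao activated as the GDP aluminium fluoride complex binding bead-coupled RGS16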
RGS4-Gao confirm: modulators of RGS4-Galphao protein binding, confirmation, biochemical, single concentration, multiplexed bead flow cytometry; shares compounds with RGS16-Gao HTS; actives lie on both sides; binding response (% of control), % at 10 µM; hit rate 4% among 1,700; in the data active = binding response below about 74% or above about 130%; inactive = in between
RGS19-Gao single: regulators of RGS19-Galphao binding, confirmation, biochemical, single point, multiplexed bead flow cytometry. shares compounds with RGS16-Gao HTS. hit rate 5% among 1,700. response (percent of control binding), % at 10 µM. bead-based flow cytometry RGS19-Galphao binding; actives lie on both sides. AID 1841, 2009; in the data active = response below about 50% or above about 160%; inactive = in between;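 also: 100% = no compound control and 0% = blank background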
* hit, by the source's call; [ ] = remark or other dose. In the library only some 1.2% were active in any assay of this set; here they are far more common. Unless noted, no rule for the calls is given here.

CCCN1CNc2c(c(=O)[nH]c(=S)n2-c2ccc(Cl)cc2)C1 was read as Avidin fluor 14, RGS8-Gao 97, RGS7-Gao 100, GSH fluor 12, RGS16-Gao HTS 105 and RGS4-Gao reg 96.
For C=C(C)c1cccc(C(C)(C)NC(=O)N2CCN(CC)CC2)c1 the results were Avidin fluor 32, RGS8-Gao 104, RGS7-Gao 98, GSH fluor 19, RGS16-Gao HTS 109 and RGS4-Gao reg 100.
For CC1CCC(NC(=O)CN(C)S(=O)(=O)c2cccc3cccnc23)CC1 (stereo not given) the results were Avidin fluor 1, RGS8-Gao 33*, RGS7-Gao inconclusive, RGS16-Gao HTS 19*, RGS4-Gao reg 26*, Biotin-avidin 1, RGS8-Gao single 101, RGS7-Gao single 101, RGS16-Gao conf 99, RGS4-Gao confirm 100 and RGS19-Gao single 105.
Screening Cc1nnc(N2CCOCC2)c2nn(-c3ccccc3)c(C)c12 returned Avidin fluor 11, RGS8-Gao 147*[activator], RGS7-Gao 146, GSH fluor 11, RGS16-Gao HTS 221, RGS4-Gao reg 149, RGS4-Gao HTS 149*, Biotin-avidin 1, RGS8-Gao single 103, RGS7-Gao single 117, RGS16-Gao conf 105, RGS4-Gao confirm 113 and RGS19-Gao single 103.
Screening O=C(C1CCN(S(=O)(=O)c2cccc3cccnc23)CC1)N1CCN(c2ccccc2)CC1 returned Avidin fluor 3, RGS8-Gao 122, RGS7-Gao 100, GSH fluor 12, RGS16-Gao HTS 189 and RGS4-Gao reg 105.
For Cc1scc(C(=O)NNC(=S)NCC2CCCO2)c1-c1ccccc1 (stereo not given) the results were Avidin fluor 1, RGS8-Gao 71, RGS7-Gao 100, GSH fluor 12, RGS16-Gao HTS 22*, RGS4-Gao reg 98, RGS4-Gao HTS 98*, Biotin-avidin 2, RGS8-Gao single 92, RGS7-Gao single 89, RGS16-Gao conf 90, RGS4-Gao confirm 90 and RGS19-Gao single 99.
COC(=O)c1ccc(Nc2nc(C)cc(C)n2)cc1 was read as Avidin fluor 42, RGS8-Gao 99, RGS7-Gao 102, GSH fluor 14, RGS16-Gao HTS 100 and RGS4-Gao reg 97.
`Cc1cc(N2CCN(c3ccccc3)CC2)nc(-c2ccccc2O)n1` gave Avidin fluor 7, RGS8-Gao 90, RGS7-Gao 84, GSH fluor 13, RGS16-Gao HTS -549, RGS4-Gao reg 38*, Biotin-avidin 1, RGS8-Gao single 100, RGS7-Gao single 106, RGS16-Gao conf 103, RGS4-Gao confirm 103 and RGS19-Gao single 106.
For CCc1cc(CNC(=O)CCc2nnc(CCCc3ccccc3)o2)on1 the results were Avidin fluor 14, RGS8-Gao 96, RGS7-Gao 108, GSH fluor 55, RGS16-Gao HTS 96 and RGS4-Gao reg 96.
`COc1ccc(CCCc2nnc(SCC(=O)Nc3nc(C)cs3)n2C)cc1` gave Avidin fluor 9, RGS8-Gao 101, RGS7-Gao 98, GSH fluor 12, RGS16-Gao HTS 100 and RGS4-Gao reg 101.
Screening Cc1ccc(NC(=O)NNC(=O)C2CCN(Cc3ccc(F)cc3Cl)CC2)cc1 returned Avidin fluor 13, RGS8-Gao 104, RGS7-Gao 101, GSH fluor 13, RGS16-Gao HTS 111 and RGS4-Gao reg 101.
Screening CCCC(C(=O)c1ccccc1)n1cncn1 (stereo not given) returned Avidin fluor 2, RGS8-Gao 81, RGS7-Gao 78, GSH fluor 4, RGS16-Gao HTS -9.0*, RGS4-Gao reg 70, RGS4-Gao HTS 70*, Biotin-avidin -1, RGS8-Gao single 101, RGS7-Gao single 101, RGS16-Gao conf 102, RGS4-Gao confirm 102 and RGS19-Gao single 101.
`O=C(NC(=S)NCCOCc1ccc(Cl)cc1)c1cccnc1` gave Avidin fluor 1, RGS8-Gao 67, RGS7-Gao 93, GSH fluor 12, RGS16-Gao HTS 16*, RGS4-Gao reg 89, RGS4-Gao HTS 89*, Biotin-avidin -2, RGS8-Gao single 99, RGS7-Gao single 87, RGS16-Gao conf 96, RGS4-Gao confirm 92 and RGS19-Gao single 100.
Screening CS(=O)(=O)N(CC(=O)Nc1cccnc1)c1ccc2c(c1)OCO2 returned GSH fluor 17, Biotin-avidin 4, RGS8-Gao single 92, RGS7-Gao single 80, RGS16-Gao conf 84, RGS4-Gao confirm 87 and RGS19-Gao single 78.
